In ChEMBL document CHEMBL1157539, “Thousands of chemical starting points for antimalarial lead identification” (Nature, 2010):

Key:
Type in all cases: functional
[1] = system: Plasmodium falciparum; experiment: GSK_TCMDC: Inhibition of Plasmodium falciparum 3D7 in whole red blood cells, using parasite LDH activity as an index of growth. Test compounds present at 2uM
[2] = system: Plasmodium falciparum; experiment: GSK_TCMDC: Inhibition of Plasmodium falciparum Dd2 in whole red blood cells, using parasite LDH activity as an index of growth. Test compounds present at 2uM
[3] = system: HepG2; experiment: GSK_TCMDC: Percent inhibition of human HepG2 cell line. Test compounds present at 10uM.

SMILES	Inhibition [1] [%]	Inhibition [2] [%]	Inhibition [3] [%]
Cc1ccc(CON2C(N)=NC(N)=NC2(C)C)c(Cl)c1.Cc1ccc(CON2C(N)=NC(N)=NC2(C)C)cc1Cl	91	96	67
Cc1cc(NC(=O)Nc2cccc(Cl)c2Cl)c2ccccc2n1	96	25	0
O=c1ccc(CNc2nc(NCCc3ccccc3)nc3cc(Cl)ccc23)c[nH]1	95	78	21
